The values that follow come from PubChem BioAssay.

The structures appear in SMILES notation. Active and inactive are the calls of the source.

A short description of assay [1]: optical density shifts of acrAB sulA E. coli – strain DRC41, OD650, 48 h, E. coli filamentation inducer project, primary screen (AID 1152).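 Also: E. coli MC1000 strain DRC41 lacking acrAB efflux pump and sulA.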 To be noted: higher = more signal, called active from +8 up or from −8 down.
Assay [2] can be described thus: probe aLefty1 binding on compound microarray – biochemical, small-molecule microarray, 635/667 nm fluorescence, primary screen (AID 1153).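 Also: score merges spot fluorescence with signal-to-noise ratio from the scanned slide images.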 To be noted: higher = more signal.
Assay [3] can be described thus: plasmodial surface anion channel blockers, osmotic lysis – cell-based, P. falciparum Indochina, OD700, 1 h, primary screen (AID 1154). The note with it: P. falciparum Indochina infected RBC osmotic lysis, higher = more signal, called active from +8 up or from −8 down.
Assay [4] can be described thus: plasmodial surface anion channel blockers, osmotic lysis – cell-based, P. falciparum Indochina, OD700, 2 h, primary screen (AID 1155).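 Also: lysis reports solute entry through the parasite surface anion channel PSAC.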 To be noted: P. falciparum Indochina infected erythrocytes, higher = more signal, called active from +8 up or from −8 down.
Assay [5] can be described thus: changes in parasitized red cell lysis, either direction – P. falciparum Indochina, OD700, 3 h, PSAC antagonist project, primary screen (AID 1156). To be noted: P. falciparum-infected erythrocytes, osmotic lysis, higher = more signal, called active from +8 up or from −8 down.
Assay [6] in a line: plasmodial surface anion channel blockers, osmotic lysis – cell-based, P. falciparum Indochina, OD700, 18 h, primary screen (AID 1157). The note with it: P. falciparum Indochina infected erythrocytes, osmotic lysis OD700, 18 h; higher = more signal, called active from +8 up or from −8 down.
Assay [7] can be described thus: S6 kinase pathway phospho-S6 level changes – cell-based, A549, cytoblot, luminescence, serum-stimulated, primary screen (AID 1158).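 Also: serum-stimulated A549 lung adenocarcinoma cells; signal is phosphorylated S6 detected by cytoblot immunostaining with HRP secondary.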 To be noted: 5 h, higher = more signal.
The target of assay [8] is NADPH oxidase 2 (Homo sapiens) (UniProt P04839). Nature of the assay: compounds shifting NOX2 Amplex Red fluorescence – cell-based, HEK293-NOX2, PMA-stimulated, NOX inhibitor project, primary screen (AID 1159). Also: test concentration not given here. To be noted: 45 min, higher = more signal, called active from +8 up or from −8 down.
NADPH oxidase 2 (Homo sapiens), sequence (P04839 whole entry, looked up): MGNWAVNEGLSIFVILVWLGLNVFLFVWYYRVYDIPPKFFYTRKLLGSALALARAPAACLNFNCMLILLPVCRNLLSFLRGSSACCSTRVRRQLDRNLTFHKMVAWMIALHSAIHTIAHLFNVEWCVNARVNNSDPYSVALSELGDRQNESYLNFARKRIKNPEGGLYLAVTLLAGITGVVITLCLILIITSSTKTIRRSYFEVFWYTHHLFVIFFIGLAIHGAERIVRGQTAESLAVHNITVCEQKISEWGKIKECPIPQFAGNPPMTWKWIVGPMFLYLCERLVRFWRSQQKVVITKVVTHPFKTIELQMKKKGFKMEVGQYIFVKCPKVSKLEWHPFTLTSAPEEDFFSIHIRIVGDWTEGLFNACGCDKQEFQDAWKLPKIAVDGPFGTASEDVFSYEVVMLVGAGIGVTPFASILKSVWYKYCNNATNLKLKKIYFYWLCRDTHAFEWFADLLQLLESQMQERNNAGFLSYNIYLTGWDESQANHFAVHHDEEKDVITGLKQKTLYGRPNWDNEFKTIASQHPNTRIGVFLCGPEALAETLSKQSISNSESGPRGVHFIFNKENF
Assay [9] deals with NADPH oxidase 4 (Homo sapiens) (UniProt Q9NPH5). Nature of the assay: compounds shifting NOX4 Amplex Red fluorescence – cell-based, HEK293-NOX4, tetracycline-induced, NOX inhibitor project, primary screen (AID 1160). To be noted: HEK293-NOX4, Amplex Red H2O2 fluorescence, 45 min; higher = more signal, called active from +8 up or from −8 down.
NADPH oxidase 4 (Homo sapiens), sequence (Q9NPH5 whole entry, looked up): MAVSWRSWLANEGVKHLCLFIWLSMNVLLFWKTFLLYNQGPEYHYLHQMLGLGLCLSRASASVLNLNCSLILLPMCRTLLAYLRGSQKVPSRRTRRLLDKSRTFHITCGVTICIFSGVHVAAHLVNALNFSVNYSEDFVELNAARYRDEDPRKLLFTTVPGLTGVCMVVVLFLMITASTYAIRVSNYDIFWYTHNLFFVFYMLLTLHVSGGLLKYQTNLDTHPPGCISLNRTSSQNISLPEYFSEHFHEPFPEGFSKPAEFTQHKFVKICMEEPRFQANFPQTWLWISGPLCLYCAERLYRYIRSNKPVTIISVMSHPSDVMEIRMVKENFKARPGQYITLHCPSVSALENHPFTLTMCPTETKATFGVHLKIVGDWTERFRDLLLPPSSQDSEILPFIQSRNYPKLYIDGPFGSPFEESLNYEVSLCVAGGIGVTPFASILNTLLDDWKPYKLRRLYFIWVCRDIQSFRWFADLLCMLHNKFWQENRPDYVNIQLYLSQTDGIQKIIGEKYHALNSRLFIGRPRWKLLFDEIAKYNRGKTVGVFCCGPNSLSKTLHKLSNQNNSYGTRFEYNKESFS
Assay [10] has as its target NADPH oxidase 5 (Homo sapiens) (UniProt Q96PH1). The experiment in a line: compounds shifting NOX5 Amplex Red fluorescence – cell-based, HEK293-NOX5, NOX inhibitor project, primary screen (AID 1161). The note with it: HEK293-NOX5, ionomycin, 45 min, higher = more signal.
Assay [11] in a line: compound effects on lung adenocarcinoma cell viability – A549, calcein-AM fluorescence, 48 h, basal, profiling panel (AID 1162). Also: test concentration not given here. To be noted: higher = more signal.
Assay [12] is described as follows: compound effects on differentiated 3T3-L1 adipocyte viability – cell-based, 3T3-L1 adipocytes, calcein-AM fluorescence, 48 h, basal, profiling panel (AID 1163). Also: test concentration not given here. To be noted: 3T3-L1 adipocytes viability, higher = more signal.
Assay [13] is described as follows: compound effects on hepatocellular carcinoma cell viability – HepG2, calcein-AM fluorescence, 48 h, basal, profiling panel (AID 1164). Also: test concentration not given here. To be noted: higher = more signal.
Assay [14] is described as follows: compound effects on multiple myeloma cell viability – MM1S, calcein-AM fluorescence, 48 h, basal, profiling panel (AID 1165).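 Also: viability of MM1S multiple myeloma cells under basal unstimulated conditions; test concentration not given here.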 To be noted: higher = more signal.
Assay [15] in a line: calcein-AM signal in unstimulated myeloma cells – cell-based, calcein-AM fluorescence, 48 h, PK04 Diversity Set, profiling panel (AID 1166).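 Also: cells grown under basal conditions without added stimulus; test concentration not given here.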 The note with it: RPMI8226 myeloma viability, higher = more signal.
Assay [16] is described as follows: JC-1 mitochondrial signal, unstimulated HepG2 cells – cell-based, JC-1 fluorescence, 24 h, 100 nL compound, profiling panel (AID 1167). Also: test concentration not given here. The note with it: HepG2 mitochondrial potential, higher = more signal.
Assay [17] in a line: JC-1 mitochondrial signal, unstimulated adipocytes – cell-based, JC-1 fluorescence, 3T3-L1 adipocytes, 24 h, 100 nL compound, profiling panel (AID 1168). Also: test concentration not given here. The note with it: JC-1 mitochondrial fluorescence, higher = more signal, called active from +8 up or from −8 down.
Assay [18] is described as follows: JC-1 mitochondrial signal, unstimulated myeloma cells – cell-based, JC-1 fluorescence, RPMI8226, 24 h, 100 nL compound, profiling panel (AID 1169). Also: test concentration not given here. To be noted: JC-1 mitochondrial potential fluorescence, higher = more signal.
A short description of assay [19]: JC-1 mitochondrial signal, unstimulated MM1S myeloma – cell-based, JC-1 fluorescence, 24 h, 100 nL compound, profiling panel (AID 1170). Also: test concentration not given here. The note with it: MM1S mitochondrial potential, higher = more signal.
A short description of assay [20]: resazurin metabolic signal in A549 cells – cell-based, resazurin fluorescence, 24 h, PK04 Diversity Set, profiling panel (AID 1171). Also: test concentration not given here. To be noted: A549 viability, higher = more signal, called active from +8 up or from −8 down. (In general: The colour change of resazurin is a common sign of viable cells or microbes.)

NADPH oxidase 5 (Homo sapiens), sequence (Q96PH1 whole entry, looked up): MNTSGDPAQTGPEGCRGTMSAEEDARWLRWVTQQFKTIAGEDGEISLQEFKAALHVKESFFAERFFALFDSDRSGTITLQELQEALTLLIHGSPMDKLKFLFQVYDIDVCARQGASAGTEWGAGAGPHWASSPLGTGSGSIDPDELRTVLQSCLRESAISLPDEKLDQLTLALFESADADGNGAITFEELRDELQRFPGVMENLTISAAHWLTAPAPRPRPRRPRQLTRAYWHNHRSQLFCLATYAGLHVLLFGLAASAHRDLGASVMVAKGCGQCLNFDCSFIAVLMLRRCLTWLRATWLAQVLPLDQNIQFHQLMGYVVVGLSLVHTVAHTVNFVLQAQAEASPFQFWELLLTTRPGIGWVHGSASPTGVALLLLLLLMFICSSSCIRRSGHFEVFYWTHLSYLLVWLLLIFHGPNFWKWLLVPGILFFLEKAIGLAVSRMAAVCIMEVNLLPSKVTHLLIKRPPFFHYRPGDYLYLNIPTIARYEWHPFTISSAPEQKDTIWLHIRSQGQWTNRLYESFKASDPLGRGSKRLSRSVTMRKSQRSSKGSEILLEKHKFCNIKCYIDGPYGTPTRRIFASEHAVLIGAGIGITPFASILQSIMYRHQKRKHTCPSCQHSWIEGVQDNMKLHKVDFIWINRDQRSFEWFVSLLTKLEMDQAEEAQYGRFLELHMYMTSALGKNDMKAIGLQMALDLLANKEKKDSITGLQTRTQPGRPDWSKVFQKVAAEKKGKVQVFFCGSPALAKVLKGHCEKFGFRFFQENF

For `C=CCN1Cc2ccccc2C[C@@]2(N=C(c3ccc(OCCCO)cc3)O[C@H]2c2ccccc2)C1=O`, the z-score in assay [1] is 0.404 (inactive); in assay [3], 28.1 (active); in assay [4], 23.6 (active); in assay [5] it was 2.55 (inactive); in assay [6], 5.74 (inactive); in [7] it was 0.624. Further, the z-score was -5.76 (inactive) in [8]; -0.323 (inactive) in [9]; -3.72 in assay [10]; -1.46 in assay [11]; 0.906 in assay [12]; -1.05 in assay [13]. Besides, the z-score is -3.52 in assay [14]; -3.95 in [15]; 0.166 in assay [16]; 1.4 (inactive) in [17]; -1.03 in [18]; -2.48 in assay [19]. Besides, in assay [20], the z-score is -3.12 (inactive). In assay [2], this compound showed a composite z-score of 0.57.

As for `CO[C@H]1O[C@H](CO)[C@@H](OC(=O)Nc2ccc(Oc3ccccc3)cc2)[C@H](OC(=O)Nc2ccccc2-c2ccccc2)[C@@H]1OC(=O)Nc1ccccc1-c1ccccc1`, the z-score in assay [1] was 0.963 (inactive); in assay [3], 0.484 (inactive); in assay [4], 1.04 (inactive); in [5], 0.228 (inactive); in assay [6] it was 0.766 (inactive); in assay [7], 0.322. The z-score in [8] is 2.06 (inactive); in assay [9], 0.707 (inactive); in assay [10], 0.356; in assay [11], -0.0685; in [12] it was 0.0358; in assay [13] it was -0.61. In addition, the z-score was -0.443 in assay [14]; -0.612 in assay [15]; 0.319 in assay [16]; 2.46 (inactive) in assay [17]; -1.13 in [18]; 0.267 in assay [19]. Moreover, the z-score in [20] is -0.41 (inactive). In addition, in assay [2], the composite z-score is 0.361.

For `C=C[C@H](COC(C)=O)NS(=O)(=O)c1ccc(Br)cc1`, the z-score in [1] is 0.348 (inactive); in assay [3], 0.174 (inactive); in [4] it was -0.191 (inactive); in assay [5], -0.3 (inactive); in assay [6], 0.252 (inactive); in assay [7] it was 0.16. The z-score in [8] is 1.96 (inactive); in [9], -0.0653 (inactive); in assay [10] it was 0.0573; in [11], 0.0955; in [12], -0.569; in assay [13] it was 1.05. Further, the z-score in assay [14] was 0.661; in [15], 0.402; in assay [16] it was 0.549; in [17] it was 0.0685 (inactive); in assay [18], -0.616; in assay [19] it was 0.651. The z-score in assay [20] is -0.201 (inactive). In [2], the composite z-score came out at 0.0056.

Regarding `CCCCC(=C=CC[C@@H](O)c1ccc(OCCO)cc1)C[C@@H](O)COCc1ccccc1`, the z-score was 1.98 (inactive) in [1]; 16.5 (active) in [3]; 1.73 (inactive) in assay [4]; -0.0577 (inactive) in assay [5]; -0.237 (inactive) in assay [6]; 1.95 in assay [7]. For the same compound, the z-score in assay [8] was -2.67 (inactive); in assay [9] it was -0.61 (inactive); in [10] it was -2.45; in [11] it was 2.64; in assay [12], 0.716; in assay [13], 2.15. Also, the z-score was -1.35 in [14]; -0.586 in assay [15]; 0.605 in assay [16]; -0.0104 (inactive) in assay [17]; 0.178 in assay [18]; -1.18 in assay [19]. In [20], the z-score is 0.812 (inactive). Besides, the composite z-score in assay [2] is 0.596.

Take `COC1(C)CN(Cc2ccccc2Br)[C@H](/C=C/c2ccccc2)[C@H](Cc2ccccc2)O1` (stereo not given in full): the z-score in assay [1] is 1.16 (inactive); in [3], 0.787 (inactive); in [4], 0.669 (inactive); in assay [5] it was 0.911 (inactive); in assay [6] it was -0.0143 (inactive); in [7], 0.52. Besides, the z-score in [8] is -0.112 (inactive); in [9] it was 0.76 (inactive); in assay [10], -0.271; in assay [11] it was 0.411; in assay [12], 1.2; in assay [13], 0.875. Also, the z-score in [14] is -0.245; in [15] it was -0.0348; in [16] it was -0.545; in [17], -0.35 (inactive); in assay [18], -0.19; in assay [19] it was -0.861. In addition, in assay [20], the z-score was 0.494 (inactive). In [2], this compound had a composite z-score of -0.31.

Take `CN1C(=O)C2C(C1=O)C1C=C(c3ccc(CO)cc3)C2C(c2cccs2)N1Cc1cccc(OC(F)(F)F)c1` (stereo not given): the z-score was -0.652 (inactive) in assay [1]; 17.4 (active) in [3]; 3.33 (inactive) in assay [4]; 1.81 (inactive) in [5]; 1.43 (inactive) in [6]; 0.624 in [7]. Moreover, the z-score in assay [8] is -2.71 (inactive); in assay [9], -1.35 (inactive); in assay [10], -2.6; in assay [11] it was 0.567; in assay [12] it was 1.25; in assay [13], -0.617. Further, the z-score in assay [14] was -0.314; in assay [15], -2.96; in assay [16] it was -1.71; in [17], -1.12 (inactive); in assay [18] it was -0.722; in assay [19] it was -0.556. The z-score in assay [20] was -0.665 (inactive). Also, the composite z-score in assay [2] amounted to 0.0999.

For the compound `CCOc1cc(C(O)C2C=CC3C(=O)N(C4CCCCC4)C(=O)C3N2Nc2ccc(OC)cc2)ccc1O` (stereo not given), the z-score was -0.0582 (inactive) in assay [1]; 6.34 (inactive) in assay [3]; 0.679 (inactive) in assay [4]; 1.04 (inactive) in assay [5]; 0.265 (inactive) in assay [6]; -0.089 in [7]. Moreover, the z-score is -2.2 (inactive) in [8]; -3.71 (inactive) in assay [9]; -2.46 in assay [10]; 0.366 in assay [11]; -0.786 in assay [12]; 0.772 in [13]. Moreover, the z-score in assay [14] was 0.26; in [15], -0.141; in assay [16], 0.551; in assay [17], 0.283 (inactive); in assay [18], -0.0341; in [19], -1.87. Also, the z-score in [20] is 0.265 (inactive). Further, in [2], the composite z-score is 0.666.

For `C[C@]1(C(=O)NCCN2CCOCC2)c2ccccc2C(=O)N(Cc2ccc(OC(F)(F)F)cc2)[C@H]1c1ccc(CO)cc1`, the z-score in [1] was 0.0793 (inactive); in assay [3] it was 6.9 (inactive); in assay [4], 0.621 (inactive); in assay [5], 3.05 (inactive); in assay [6] it was 0.327 (inactive); in [7] it was -0.173. Moreover, the z-score in assay [8] was 0.752 (inactive); in assay [9] it was 1.19 (inactive); in assay [10], 0.0149; in assay [11], 0.742; in [12], -0.352; in assay [13] it was 0.342. The z-score in [14] was -0.285; in [15], 0.0667; in assay [16] it was 3.08; in [17] it was -0.446 (inactive); in assay [18], -0.275; in assay [19], -0.609. Further, in assay [20], the z-score is 0.354 (inactive). The composite z-score in [2] is -0.0523.

Regarding `C=CC[C@]1(C(=O)N(C)C)N=C(c2ccc(OCCCO)cc2)O[C@H]1c1ccccc1N=[N+]=[N-]`, the z-score in [1] is 0.355 (inactive); in assay [3] it was 30.8 (active); in [4], 28.4 (active); in assay [5] it was 2.88 (inactive); in [6], 7.33 (inactive); in [7], -0.219. For the same compound, the z-score in assay [8] is -1.06 (inactive); in assay [9], 1.52 (inactive); in [10] it was 0.668; in assay [11] it was -0.363; in assay [12], -0.768; in assay [13] it was -0.2. The z-score in assay [14] was -0.995; in [15] it was -1.85; in [16] it was -0.358; in assay [17] it was 0.0159 (inactive); in assay [18], -0.886; in [19] it was -1.23. Further, the z-score in assay [20] is -0.302 (inactive). The compound also gave a composite z-score in [2] of 0.313.
